# Assay results published in the supplement of paper PMC12282887.
# ± gives the standard deviation of the averaged measurements.
# Test system: E. coli BW25113 marRABp lux reporter
# Test: promoter activity interaction Z-score (Lux/OD deviation from empty-vector control); higher = stronger promoter induction by the compound
# Procedure: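 E. coli BW25113 (wild type or ΔmarA/ΔsoxS/Δrob) carrying pTU175 luxCDABE promoter reporters was grown in LB in 384-well plates at 37°C with each of 94 compounds at 4 two-fold concentrations, in biological duplicates. Luminescence and OD600 were read every 30 min for 12 h and integrated as AUC over 8 h (0-8 h WT, 1-9 h mutants). Lux AUC was divided by OD AUC; the interaction score is the residual of a Huber robust fit of each promoter against the empty-vector control, then Z-transformed per promoter.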
smiles,measurement,setting,value
COc1cccc2c1C(=O)c1c(O)c3c(c(O)c1C2=O)C[C@@](O)(C(=O)CO)C[C@@H]3O[C@H]1C[C@H](N)[C@H](O)[C@H](C)O1 [Doxorubicin],promoter activity interaction Z-score,"0.29 µg/ml, genetic background: wild type",0.237 ± 0.34
same,promoter activity interaction Z-score,"0.29 µg/ml, genetic background: ΔmarA",-0.264 ± 0.2
same,promoter activity interaction Z-score,"0.29 µg/ml, genetic background: Δrob",-0.254 ± 0.1
same,promoter activity interaction Z-score,"0.29 µg/ml, genetic background: ΔsoxS",0.0277 ± 0.11
same,promoter activity interaction Z-score,"0.58 µg/ml, genetic background: wild type",-0.0763 ± 0.21
same,promoter activity interaction Z-score,"0.58 µg/ml, genetic background: ΔmarA",0.0102 ± 0.26
same,promoter activity interaction Z-score,"0.58 µg/ml, genetic background: Δrob",-0.188 ± 0.032
same,promoter activity interaction Z-score,"0.58 µg/ml, genetic background: ΔsoxS",0.0987 ± 0.23
same,promoter activity interaction Z-score,"1.2 µg/ml, genetic background: wild type",0.0323 ± 0.31
same,promoter activity interaction Z-score,"1.2 µg/ml, genetic background: ΔmarA",-0.148 ± 0.1
same,promoter activity interaction Z-score,"1.2 µg/ml, genetic background: Δrob",-0.236 ± 0.064
same,promoter activity interaction Z-score,"1.2 µg/ml, genetic background: ΔsoxS",0.0249 ± 0.092
same,promoter activity interaction Z-score,"2.3 µg/ml, genetic background: wild type",-0.0695 ± 0.11
same,promoter activity interaction Z-score,"2.3 µg/ml, genetic background: ΔmarA",-0.158 ± 0.16
same,promoter activity interaction Z-score,"2.3 µg/ml, genetic background: Δrob",-0.24 ± 0.021
same,promoter activity interaction Z-score,"2.3 µg/ml, genetic background: ΔsoxS",-0.0671 ± 0.12
CO[C@@H]1[C@@H](OC(N)=O)[C@@H](O)[C@H](Oc2ccc3c(O)c(NC(=O)c4ccc(O)c(CC=C(C)C)c4)c(=O)oc3c2C)OC1(C)C [Novobiocin],promoter activity interaction Z-score,"2.4 µg/ml, genetic background: wild type",-0.221 ± 0.081
same,promoter activity interaction Z-score,"2.4 µg/ml, genetic background: ΔmarA",-0.11 ± 0.13
same,promoter activity interaction Z-score,"2.4 µg/ml, genetic background: Δrob",0.0782 ± 0.013
same,promoter activity interaction Z-score,"2.4 µg/ml, genetic background: ΔsoxS",-0.0478 ± 0.0032
same,promoter activity interaction Z-score,"4.8 µg/ml, genetic background: wild type",0.022 ± 0.23
same,promoter activity interaction Z-score,"4.8 µg/ml, genetic background: ΔmarA",0.415 ± 0.36
same,promoter activity interaction Z-score,"4.8 µg/ml, genetic background: Δrob",-0.164 ± 0.31
same,promoter activity interaction Z-score,"4.8 µg/ml, genetic background: ΔsoxS",-0.107 ± 0.12
same,promoter activity interaction Z-score,"9.5 µg/ml, genetic background: wild type",-0.297 ± 0.13
same,promoter activity interaction Z-score,"9.5 µg/ml, genetic background: ΔmarA",0.318 ± 0.33
same,promoter activity interaction Z-score,"9.5 µg/ml, genetic background: Δrob",-0.282 ± 0.11
same,promoter activity interaction Z-score,"9.5 µg/ml, genetic background: ΔsoxS",-0.114 ± 0.18
same,promoter activity interaction Z-score,"19 µg/ml, genetic background: wild type",1.2 ± 0.98
same,promoter activity interaction Z-score,"19 µg/ml, genetic background: ΔmarA",5.2 ± 2.7
same,promoter activity interaction Z-score,"19 µg/ml, genetic background: Δrob",0.0504 ± 0.67
same,promoter activity interaction Z-score,"19 µg/ml, genetic background: ΔsoxS",1.48 ± 0.89
CC[C@H](C)[C@H](N)C1=N[C@H](C(=O)N[C@@H](CC(C)C)C(=O)N[C@H](CCC(=O)O)C(=O)N[C@H](C(=O)N[C@H]2CCCCNC(=O)[C@H](CC(N)=O)NC(=O)[C@@H](CC(=O)O)NC(=O)[C@H](Cc3cnc[nH]3)NC(=O)[C@@H](Cc3ccccc3)NC(=O)[C@H]([C@@H](C)CC)NC(=O)[C@@H](CCCN)NC2=O)[C@@H](C)CC)CS1 [Bacitracin],promoter activity interaction Z-score,"35.6 µg/ml, genetic background: wild type",0.278 ± 0.2
same,promoter activity interaction Z-score,"35.6 µg/ml, genetic background: ΔmarA",0.153 ± 0.22
same,promoter activity interaction Z-score,"35.6 µg/ml, genetic background: Δrob",-0.0986 ± 0.2
same,promoter activity interaction Z-score,"35.6 µg/ml, genetic background: ΔsoxS",-0.193 ± 0.086
same,promoter activity interaction Z-score,"71.1 µg/ml, genetic background: wild type",-0.0216 ± 0.19
same,promoter activity interaction Z-score,"71.1 µg/ml, genetic background: ΔmarA",-0.262 ± 0.16
same,promoter activity interaction Z-score,"71.1 µg/ml, genetic background: Δrob",-0.251 ± 0.062
same,promoter activity interaction Z-score,"71.1 µg/ml, genetic background: ΔsoxS",-0.169 ± 0.029
same,promoter activity interaction Z-score,"142.3 µg/ml, genetic background: wild type",-0.588 ± 0.2
same,promoter activity interaction Z-score,"142.3 µg/ml, genetic background: ΔmarA",-0.5787 ± 0.0025
same,promoter activity interaction Z-score,"142.3 µg/ml, genetic background: Δrob",-0.542 ± 0.048
same,promoter activity interaction Z-score,"142.3 µg/ml, genetic background: ΔsoxS",-0.36 ± 0.085
same,promoter activity interaction Z-score,"284.5 µg/ml, genetic background: wild type",0.158 ± 0.24
same,promoter activity interaction Z-score,"284.5 µg/ml, genetic background: ΔmarA",0.0811 ± 0.011
same,promoter activity interaction Z-score,"284.5 µg/ml, genetic background: Δrob",-0.159 ± 0.29
same,promoter activity interaction Z-score,"284.5 µg/ml, genetic background: ΔsoxS",0.576 ± 0.23
